Measurements published in PubChem BioAssay (NCI).
Compounds without any hit were thinned out: in the full panel of roughly 79,000, 15% have a hit. Calls of active or inactive are those of the source. Cut-off read from the data, not from the text of the source: active = growth inhibition above about 70%; inactive = the rest.

Tests used:
[1] = NCI Yeast Anticancer Drug Screen. Data for the rad52 strain (AID 147);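 note: 0% = growth of vehicle-treated control cultures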; conditions: S. cerevisiae rad52 mutant growth inhibition, stronger effect = higher value
Method in brief: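 Here a repair-compromised yeast strain receives each compound; its growth is then quantified and normalised to vehicle-only controls.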

[2] = NCI Yeast Anticancer Drug Screen. Data for the wt1 strain (AID 149);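 note: 0% = growth of vehicle-treated wt1 cultures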; conditions: S. cerevisiae wt1 strain (SPY 50644) growth inhibition, stronger effect = higher value
Method in brief: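 Measured: growth of wt1 yeast under compound versus vehicle treatment, reported as inhibition.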

[3] = NCI Yeast Anticancer Drug Screen. Data for the rad50EPP+ strain (AID 151);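 note: 0% = growth of vehicle-treated control cultures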; conditions: S. cerevisiae rad50 mutant strain, stronger effect = higher value
Method in brief: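 Read-out is yeast growth inhibition relative to vehicle; cells used were the rad50EPP+ strain.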

[4] = NCI Yeast Anticancer Drug Screen. Data for the mgt1 strain (AID 153); conditions: S. cerevisiae mgt1 mutant growth inhibition, stronger effect = higher value
Method in brief: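 Measured: inhibition of mgt1 yeast growth by compound, normalized to vehicle-treated cultures.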

[5] = NCI Yeast Anticancer Drug Screen. Data for the rad50 strain (AID 155);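 note: 0% = growth of vehicle-only cultures of the same strain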; conditions: S. cerevisiae rad50 strain growth inhibition, stronger effect = higher value
Method in brief: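 Growth of the mutant yeast was measured after compound exposure and referenced to vehicle-treated cultures.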

[6] = NCI Yeast Anticancer Drug Screen. Data for the mec2-1 strain (AID 157); conditions: S. cerevisiae mec2-1 strain, stronger effect = higher value
Method in brief: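 Using mec2-1 yeast: add compound, measure growth, express inhibition versus vehicle-treated cultures.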

[7] = NCI Yeast Anticancer Drug Screen. Data for the rad14 strain (AID 159);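 note: 0% = growth of vehicle-treated control cultures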; conditions: S. cerevisiae rad14 strain growth inhibition, stronger effect = higher value
Method in brief: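 Here, inhibition of yeast growth was measured after compound exposure, using a strain with a genetic defect in DNA damage repair and vehicle-treated cultures as the reference.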

[8] = NCI Yeast Anticancer Drug Screen. Data for the sgs1 mgt1 strain (AID 161);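 note: 0% = growth of cultures given vehicle only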; conditions: S. cerevisiae sgs1 mgt1 strain, stronger effect = higher value
Method in brief: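 Yeast cells carrying a defined DNA-repair defect were exposed to test compounds. Growth inhibition was measured relative to vehicle-treated controls.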

[9] = NCI Yeast Anticancer Drug Screen. Data for the CLN2oe strain (AID 163);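 note: 0% = growth of vehicle-only control cultures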; conditions: S. cerevisiae CLN2oe strain, stronger effect = higher value
Method in brief: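 Whole-cell yeast growth assay. A strain engineered for altered cell-cycle control received compound, and inhibition relative to vehicle-treated cultures was recorded.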

[10] = NCI Yeast Anticancer Drug Screen. Data for the cln2 rad14 strain (AID 165);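 note: 0% = growth equal to vehicle treated cultures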; conditions: S. cerevisiae cln2 rad14 strain, stronger effect = higher value
Method in brief: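 Yeast strain cln2 rad14, bearing defects in cell cycle control and DNA repair, serves as the test system; values reflect growth inhibition compared with vehicle.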

[11] = NCI Yeast Anticancer Drug Screen. Data for the wt2 strain (AID 169);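 note: 0% = growth of vehicle-treated yeast cultures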; conditions: S. cerevisiae wt2 strain growth inhibition, stronger effect = higher value
Method in brief: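 Treated yeast vs. vehicle-treated yeast: growth inhibition determined.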

[12] = NCI Yeast Anticancer Drug Screen. Data for the mlh1 strain (AID 171);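 note: 0% = growth of vehicle-treated control cultures of the same strain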; conditions: S. cerevisiae mlh1 strain growth inhibition, stronger effect = higher value
Method in brief: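 A yeast strain with a defined genetic lesion serves as the test organism. Cultures receive compound or vehicle, and growth is measured.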

[13] = NCI Yeast Anticancer Drug Screen. Data for the sgs1 strain (AID 173);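 note: 0% = growth of vehicle-only control cultures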; conditions: S. cerevisiae sgs1 mutant, stronger effect = higher value
Method in brief: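 A genetically defined yeast mutant is incubated with the test compound, and its growth is compared to that of the same strain given vehicle.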

[14] = NCI Yeast Anticancer Drug Screen. Data for the mlh1 rad18 strain (AID 175); conditions: S. cerevisiae mlh1 rad18 strain growth inhibition, stronger effect = higher value
Method in brief: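 Steps: expose repair-defective yeast to compound; measure growth; express inhibition against vehicle-treated controls.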

[15] = NCI Yeast Anticancer Drug Screen. Data for the rad18 strain (AID 177); conditions: S. cerevisiae rad18 mutant growth inhibition, stronger effect = higher value
Method in brief: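 Measured value is growth inhibition of a yeast strain bearing a DNA repair alteration, referenced to vehicle-treated cells.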

[16] = NCI Yeast Anticancer Drug Screen. Data for the bub3 strain (AID 167); conditions: S. cerevisiae bub3 mutant strain, stronger effect = higher value
Method in brief: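 Whole-cell yeast assay. The mutant strain was incubated with compounds, and growth inhibition was determined by comparison with vehicle-treated cells.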

[17] = at 5.0 µM (retest, dose inferred, filed as 0.5)
[18] = at 50.0 µM (retest, dose inferred, filed as 5.0)

Measured: growth inhibition

O=C1c2cccc3cccc(c23)C(=O)N1CCNCCN1C(=O)c2cccc3cccc(c23)C1=O
active: [5]; [18] 84% | [5]; at 50.0 µM 86.1%
inactive: [1]; at 1.2 µM 1% | [1]; at 3.7 µM 3% | [1]; at 11.0 µM 5% | [1]; at 33.0 µM 14% | [1]; at 100.0 µM 34% | [2]; at 1.2 µM 0% | [2]; at 3.7 µM 0% | [2]; at 11.0 µM -1% | [2]; at 33.0 µM 1% | [2]; at 100.0 µM 5% | [3]; at 1.2 µM -1% | [3]; at 3.7 µM 0% | [3]; at 11.0 µM 0% | [3]; at 33.0 µM 2% | [3]; at 100.0 µM 10% | [4]; at 1.2 µM -3% | [4]; at 3.7 µM 0% | [4]; at 11.0 µM -1% | [4]; at 33.0 µM 1% | [4]; at 100.0 µM 2% | [5]; at 1.2 µM 1% | [5]; at 3.7 µM 3% | [5]; [17] 19% | [5]; at 11.0 µM 6% | [5]; at 33.0 µM 21% | [5]; at 100.0 µM 53% | [6]; at 1.2 µM -3% | [6]; at 3.7 µM -4% | [6]; [17] 6% | [6]; at 11.0 µM -3% | [6]; at 33.0 µM 2% | [6]; [18] 4% | [6]; at 50.0 µM 26.4% | [6]; at 100.0 µM 5% | [7]; at 1.2 µM 0% | [7]; at 3.7 µM 1% | [7]; at 11.0 µM 0% | [7]; at 33.0 µM -1% | [7]; at 100.0 µM 4% | [8]; [17] 5% | [8]; [18] 10% | [8]; at 50.0 µM 15.5% | [9]; at 1.2 µM -1% | [9]; at 3.7 µM -2% | [9]; at 11.0 µM 4% | [9]; at 33.0 µM -1% | [9]; at 100.0 µM -1% | [10]; [17] 6% | [10]; [18] 6% | [10]; at 50.0 µM 15.9% | [11]; at 1.2 µM 0% | [11]; at 3.7 µM 0% | [11]; at 11.0 µM 0% | [11]; at 33.0 µM 1% | [11]; at 100.0 µM 5% | [12]; at 1.2 µM 0% | [12]; at 3.7 µM -3% | [12]; at 11.0 µM -1% | [12]; at 33.0 µM 0% | [12]; at 100.0 µM 2% | [13]; at 1.2 µM -1% | [13]; at 3.7 µM -2% | [13]; at 11.0 µM -1% | [13]; at 33.0 µM -1% | [13]; at 100.0 µM 4% | [14]; [17] 4% | [14]; [18] 18% | [14]; at 50.0 µM 7.55% | [15]; at 1.2 µM -3% | [15]; at 3.7 µM -2% | [15]; at 11.0 µM -1% | [15]; at 33.0 µM -1% | [15]; at 100.0 µM 6%

CCCCCCC=C(C(=O)OCC)C(=O)OCC
active: [14]; [18] 85% | [14]; at 50.0 µM 76.3%
inactive: [1]; at 1.2 µM -2% | [1]; at 3.7 µM 0% | [1]; at 11.0 µM -1% | [1]; at 33.0 µM 2% | [1]; at 100.0 µM 23% | [2]; at 1.2 µM -2% | [2]; at 3.7 µM -3% | [2]; at 11.0 µM -6% | [2]; at 33.0 µM -7% | [2]; at 100.0 µM 4% | [3]; at 1.2 µM -1% | [3]; at 3.7 µM 4% | [3]; at 11.0 µM 7% | [3]; at 33.0 µM 14% | [3]; at 100.0 µM 24% | [4]; at 1.2 µM -1% | [4]; at 3.7 µM -3% | [4]; at 11.0 µM 0% | [4]; at 33.0 µM -5% | [4]; at 100.0 µM 13% | [5]; at 1.2 µM -2% | [5]; at 3.7 µM -3% | [5]; [17] -18% | [5]; at 11.0 µM -3% | [5]; at 33.0 µM -5% | [5]; [18] 11% | [5]; at 50.0 µM -8.3% | [5]; at 100.0 µM 22% | [6]; at 1.2 µM -1% | [6]; at 3.7 µM 1% | [6]; [17] -8% | [6]; at 11.0 µM -2% | [6]; at 33.0 µM 5% | [6]; [18] 46% | [6]; at 50.0 µM 38% | [6]; at 100.0 µM 22% | [7]; at 1.2 µM -3% | [7]; at 3.7 µM -4% | [7]; at 11.0 µM -2% | [7]; at 33.0 µM 2% | [7]; at 100.0 µM 13% | [8]; [17] -11% | [8]; [18] 68% | [8]; at 50.0 µM 42% | [9]; at 1.2 µM -4% | [9]; at 3.7 µM -4% | [9]; at 11.0 µM -8% | [9]; at 33.0 µM -10% | [9]; at 100.0 µM 3% | [10]; [17] -13% | [10]; [18] 19% | [10]; at 50.0 µM 18.1% | [16]; at 1.2 µM 0% | [16]; at 3.7 µM 0% | [16]; [17] -6% | [16]; at 11.0 µM -1% | [16]; at 33.0 µM 1% | [16]; [18] 18% | [16]; at 50.0 µM 63% | [16]; at 100.0 µM 17% | [11]; at 1.2 µM -2% | [11]; at 3.7 µM -3% | [11]; at 11.0 µM -5% | [11]; at 33.0 µM -4% | [11]; at 100.0 µM 16% | [13]; at 1.2 µM -1% | [13]; at 3.7 µM -1% | [13]; at 11.0 µM 1% | [13]; at 33.0 µM 5% | [13]; at 100.0 µM 30% | [14]; [17] -3% | [15]; at 1.2 µM -1% | [15]; at 3.7 µM 5% | [15]; at 11.0 µM 8% | [15]; at 33.0 µM 14% | [15]; at 100.0 µM 32%
